Reference: ChEMBL document CHEMBL1961873, “Compounds: GSK PKIS; Assays: Nanosyn kinase panel” (2012)

What was measured:
[1] = biological target: High affinity nerve growth factor receptor (Homo sapiens) (UniProt P04629); conditions: at 1 µM;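 note: each value is the mean percent inhibition of TRKA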
[2] = biological target: BDNF/NT-3 growth factors receptor (Homo sapiens) (UniProt Q16620); conditions: at 0.1 µM
[3] = biological target: BDNF/NT-3 growth factors receptor (Homo sapiens) (UniProt Q16620); conditions: at 1 µM
[4] = biological target: NT-3 growth factor receptor (Homo sapiens) (UniProt Q16288); conditions: at 0.1 µM
[5] = biological target: NT-3 growth factor receptor (Homo sapiens) (UniProt Q16288); conditions: at 1 µM
[6] = biological target: T1, Tyrosine-protein kinase TXK (Homo sapiens) (UniProt P42681); conditions: at 0.1 µM
T1 sequence (whole entry): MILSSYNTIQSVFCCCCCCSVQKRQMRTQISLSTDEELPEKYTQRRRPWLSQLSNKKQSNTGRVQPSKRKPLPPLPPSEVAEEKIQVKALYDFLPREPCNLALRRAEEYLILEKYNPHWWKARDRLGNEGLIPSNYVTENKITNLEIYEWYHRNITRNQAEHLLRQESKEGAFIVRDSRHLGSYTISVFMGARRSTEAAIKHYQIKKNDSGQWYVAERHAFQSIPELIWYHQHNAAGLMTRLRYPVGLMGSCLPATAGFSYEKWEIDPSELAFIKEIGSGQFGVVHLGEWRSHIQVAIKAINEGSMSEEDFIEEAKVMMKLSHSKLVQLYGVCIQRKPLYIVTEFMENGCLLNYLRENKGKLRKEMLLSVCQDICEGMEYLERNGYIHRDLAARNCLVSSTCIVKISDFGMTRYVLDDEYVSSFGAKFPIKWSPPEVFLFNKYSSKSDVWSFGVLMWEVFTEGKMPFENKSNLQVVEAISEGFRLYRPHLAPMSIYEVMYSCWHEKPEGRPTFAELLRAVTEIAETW

[7] = biological target: T1, Tyrosine-protein kinase TXK (Homo sapiens); conditions: at 1 µM
[8] = biological target: Non-receptor tyrosine-protein kinase TYK2 (Homo sapiens) (UniProt P29597); conditions: at 0.1 µM;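 note: each value is a mean of the inhibition readings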
[9] = biological target: T2, Dual specificity protein kinase TTK (Homo sapiens) (UniProt P33981); conditions: at 1 µM;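 note: reported figures are mean TTK inhibition at 1 µM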
T2 sequence (whole entry): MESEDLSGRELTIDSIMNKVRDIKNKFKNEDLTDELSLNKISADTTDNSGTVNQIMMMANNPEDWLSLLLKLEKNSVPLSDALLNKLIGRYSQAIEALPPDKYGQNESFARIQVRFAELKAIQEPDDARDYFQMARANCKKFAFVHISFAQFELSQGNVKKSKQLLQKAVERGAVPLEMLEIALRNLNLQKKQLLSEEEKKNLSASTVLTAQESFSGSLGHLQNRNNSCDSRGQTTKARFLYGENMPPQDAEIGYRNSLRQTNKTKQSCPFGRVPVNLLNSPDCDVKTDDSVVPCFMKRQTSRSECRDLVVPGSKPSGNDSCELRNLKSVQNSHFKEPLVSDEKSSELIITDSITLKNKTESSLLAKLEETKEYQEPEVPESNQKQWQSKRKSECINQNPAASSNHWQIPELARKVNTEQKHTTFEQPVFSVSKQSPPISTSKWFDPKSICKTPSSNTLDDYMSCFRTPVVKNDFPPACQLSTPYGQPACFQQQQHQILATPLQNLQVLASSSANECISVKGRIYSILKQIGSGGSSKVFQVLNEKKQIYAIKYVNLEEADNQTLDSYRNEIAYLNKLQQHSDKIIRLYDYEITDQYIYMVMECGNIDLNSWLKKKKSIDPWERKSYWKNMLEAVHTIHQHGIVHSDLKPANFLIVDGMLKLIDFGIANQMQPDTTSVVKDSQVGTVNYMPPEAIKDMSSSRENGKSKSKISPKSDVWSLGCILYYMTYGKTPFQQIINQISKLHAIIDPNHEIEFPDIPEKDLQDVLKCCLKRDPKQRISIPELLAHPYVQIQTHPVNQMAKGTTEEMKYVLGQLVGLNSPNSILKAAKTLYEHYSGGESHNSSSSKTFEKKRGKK

[10] = biological target: T3, Aurora kinase A (Homo sapiens) (UniProt O14965); conditions: at 0.1 µM;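 note: each reported value is a mean percent inhibition of Aurora-A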
T3 sequence (whole entry): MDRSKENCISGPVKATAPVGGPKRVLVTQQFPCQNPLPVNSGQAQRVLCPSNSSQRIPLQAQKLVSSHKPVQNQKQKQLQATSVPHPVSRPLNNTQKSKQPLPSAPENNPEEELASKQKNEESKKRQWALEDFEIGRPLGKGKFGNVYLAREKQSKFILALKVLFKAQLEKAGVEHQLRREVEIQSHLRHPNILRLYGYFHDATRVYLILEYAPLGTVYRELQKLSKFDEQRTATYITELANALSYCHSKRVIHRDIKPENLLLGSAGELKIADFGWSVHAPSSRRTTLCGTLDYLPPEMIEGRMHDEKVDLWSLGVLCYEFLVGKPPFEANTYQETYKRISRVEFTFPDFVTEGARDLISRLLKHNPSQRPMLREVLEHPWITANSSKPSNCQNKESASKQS

Non-receptor tyrosine-protein kinase TYK2 (Homo sapiens), sequence (P29597 whole entry): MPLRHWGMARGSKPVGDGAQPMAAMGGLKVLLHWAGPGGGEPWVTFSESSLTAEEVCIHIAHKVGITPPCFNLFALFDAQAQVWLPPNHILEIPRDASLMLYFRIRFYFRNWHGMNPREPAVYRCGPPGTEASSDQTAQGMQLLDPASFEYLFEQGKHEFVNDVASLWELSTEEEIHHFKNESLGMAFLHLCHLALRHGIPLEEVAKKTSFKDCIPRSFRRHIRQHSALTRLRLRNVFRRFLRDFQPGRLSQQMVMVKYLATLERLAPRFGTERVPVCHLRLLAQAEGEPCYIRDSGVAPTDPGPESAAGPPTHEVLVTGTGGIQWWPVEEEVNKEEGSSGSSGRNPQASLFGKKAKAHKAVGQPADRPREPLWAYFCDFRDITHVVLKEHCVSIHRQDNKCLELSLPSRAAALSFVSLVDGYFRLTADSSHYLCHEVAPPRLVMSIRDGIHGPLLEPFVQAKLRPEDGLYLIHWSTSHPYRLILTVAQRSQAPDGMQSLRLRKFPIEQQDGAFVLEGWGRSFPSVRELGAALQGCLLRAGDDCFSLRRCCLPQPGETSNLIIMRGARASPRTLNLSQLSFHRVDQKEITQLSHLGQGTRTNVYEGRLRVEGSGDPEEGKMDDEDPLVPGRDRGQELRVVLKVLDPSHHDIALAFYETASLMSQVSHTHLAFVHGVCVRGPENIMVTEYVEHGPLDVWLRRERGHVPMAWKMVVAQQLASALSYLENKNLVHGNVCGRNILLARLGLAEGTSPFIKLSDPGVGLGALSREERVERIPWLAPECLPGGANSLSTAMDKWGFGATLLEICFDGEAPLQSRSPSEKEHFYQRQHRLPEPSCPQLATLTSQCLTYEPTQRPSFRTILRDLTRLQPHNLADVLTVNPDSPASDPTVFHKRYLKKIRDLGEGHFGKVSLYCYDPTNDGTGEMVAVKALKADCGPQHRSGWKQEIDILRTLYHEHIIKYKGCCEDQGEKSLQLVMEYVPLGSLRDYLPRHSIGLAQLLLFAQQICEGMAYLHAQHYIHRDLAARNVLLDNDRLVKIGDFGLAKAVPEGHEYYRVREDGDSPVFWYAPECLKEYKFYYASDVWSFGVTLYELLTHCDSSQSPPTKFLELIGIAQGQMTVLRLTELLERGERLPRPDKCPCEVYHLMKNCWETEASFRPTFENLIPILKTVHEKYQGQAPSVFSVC
High affinity nerve growth factor receptor (Homo sapiens), sequence (P04629 33-796 limits assumed): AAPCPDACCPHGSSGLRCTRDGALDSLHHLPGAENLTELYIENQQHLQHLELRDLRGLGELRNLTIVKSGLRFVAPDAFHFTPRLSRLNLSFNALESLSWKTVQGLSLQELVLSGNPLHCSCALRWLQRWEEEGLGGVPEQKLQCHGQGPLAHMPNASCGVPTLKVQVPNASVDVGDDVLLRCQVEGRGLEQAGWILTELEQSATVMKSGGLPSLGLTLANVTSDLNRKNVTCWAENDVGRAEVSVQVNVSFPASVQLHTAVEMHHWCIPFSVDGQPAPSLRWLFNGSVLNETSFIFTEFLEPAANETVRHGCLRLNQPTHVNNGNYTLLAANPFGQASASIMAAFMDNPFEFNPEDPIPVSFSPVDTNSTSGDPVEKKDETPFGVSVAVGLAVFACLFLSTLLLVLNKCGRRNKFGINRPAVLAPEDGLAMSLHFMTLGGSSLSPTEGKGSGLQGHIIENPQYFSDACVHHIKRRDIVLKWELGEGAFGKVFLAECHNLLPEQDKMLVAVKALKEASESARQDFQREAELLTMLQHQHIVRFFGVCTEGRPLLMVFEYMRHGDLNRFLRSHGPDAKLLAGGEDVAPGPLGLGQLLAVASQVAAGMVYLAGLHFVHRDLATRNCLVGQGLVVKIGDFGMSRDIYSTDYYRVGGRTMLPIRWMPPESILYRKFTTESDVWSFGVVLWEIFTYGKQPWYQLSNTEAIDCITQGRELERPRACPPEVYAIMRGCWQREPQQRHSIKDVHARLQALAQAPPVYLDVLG
BDNF/NT-3 growth factors receptor (Homo sapiens), sequence (Q16620 32-822 limits assumed): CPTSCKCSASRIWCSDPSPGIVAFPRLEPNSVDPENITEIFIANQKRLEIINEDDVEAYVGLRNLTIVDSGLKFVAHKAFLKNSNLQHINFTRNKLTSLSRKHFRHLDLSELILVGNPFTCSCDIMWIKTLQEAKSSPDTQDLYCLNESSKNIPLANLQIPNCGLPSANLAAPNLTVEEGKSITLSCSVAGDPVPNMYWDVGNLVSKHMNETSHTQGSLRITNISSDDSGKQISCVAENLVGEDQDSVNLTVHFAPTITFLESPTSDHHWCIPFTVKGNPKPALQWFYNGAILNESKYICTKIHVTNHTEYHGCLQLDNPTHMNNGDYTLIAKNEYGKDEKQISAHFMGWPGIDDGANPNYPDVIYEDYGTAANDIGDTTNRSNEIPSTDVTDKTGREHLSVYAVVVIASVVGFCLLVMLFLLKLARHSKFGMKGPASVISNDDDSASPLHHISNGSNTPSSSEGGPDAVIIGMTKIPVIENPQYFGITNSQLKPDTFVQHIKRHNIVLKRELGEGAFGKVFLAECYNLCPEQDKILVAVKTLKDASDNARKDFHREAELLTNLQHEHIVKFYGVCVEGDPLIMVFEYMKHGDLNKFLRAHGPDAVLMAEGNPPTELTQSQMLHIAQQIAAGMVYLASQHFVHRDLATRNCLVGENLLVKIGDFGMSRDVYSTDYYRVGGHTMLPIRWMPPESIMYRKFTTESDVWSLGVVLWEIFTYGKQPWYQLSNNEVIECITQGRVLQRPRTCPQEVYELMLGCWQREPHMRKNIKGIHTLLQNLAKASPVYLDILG
NT-3 growth factor receptor (Homo sapiens), sequence (Q16288 32-839 limits assumed): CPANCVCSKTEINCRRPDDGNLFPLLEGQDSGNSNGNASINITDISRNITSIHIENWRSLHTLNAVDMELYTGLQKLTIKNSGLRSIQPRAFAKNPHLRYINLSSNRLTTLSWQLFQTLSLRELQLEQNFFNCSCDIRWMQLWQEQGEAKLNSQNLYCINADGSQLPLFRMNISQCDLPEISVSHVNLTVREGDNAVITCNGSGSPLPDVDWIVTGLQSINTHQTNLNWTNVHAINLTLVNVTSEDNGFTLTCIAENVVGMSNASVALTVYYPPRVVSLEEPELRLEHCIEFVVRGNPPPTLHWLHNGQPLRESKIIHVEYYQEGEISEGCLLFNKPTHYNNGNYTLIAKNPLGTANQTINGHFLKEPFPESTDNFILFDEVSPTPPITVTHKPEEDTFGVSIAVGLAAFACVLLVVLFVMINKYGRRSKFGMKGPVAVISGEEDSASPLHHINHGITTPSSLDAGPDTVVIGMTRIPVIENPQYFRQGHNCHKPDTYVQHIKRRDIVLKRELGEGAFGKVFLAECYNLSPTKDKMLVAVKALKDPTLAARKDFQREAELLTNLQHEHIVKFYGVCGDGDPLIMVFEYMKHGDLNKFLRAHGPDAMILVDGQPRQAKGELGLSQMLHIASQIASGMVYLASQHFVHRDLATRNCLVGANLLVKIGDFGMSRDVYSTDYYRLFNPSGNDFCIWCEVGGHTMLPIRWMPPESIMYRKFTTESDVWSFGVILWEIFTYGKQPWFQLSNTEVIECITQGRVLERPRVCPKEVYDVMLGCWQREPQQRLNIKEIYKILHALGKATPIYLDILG

| Compound | inhibition [1] | inhibition [2] | inhibition [3] | inhibition [4] | inhibition [5] | inhibition [6] | inhibition [7] | inhibition [8] | inhibition [9] | inhibition [10] |
| --- | --- | --- | --- | --- | --- | --- | --- | --- | --- | --- |
| CC1=C(C(=O)Nc2ccc3[nH]ncc3c2)C(c2ccc(F)cc2)NC(=O)N1 (stereo not drawn) | 3.3% | 0.91% | 4.06% | 0.06% | 5.04% | 1.25% | 3.78% | 1.26% | 1.11% | 7.75% |
| CS(=O)(=O)CCN(CC#N)Cc1ccc(-c2ccc3ncnc(Nc4ccc(OCc5cccc(F)c5)c(Cl)c4)c3c2)o1 | 4.12% | 1.7% | 3.2% | 1.69% | 1.13% | -2.35% | -2.94% | -3.9% | 5.67% | -2.58% |
| CCn1c(-c2nonc2N)nc2ccncc21 | -0.79% | -1.44% | -3.63% | -2.79% | -1.79% | 0.17% | 3.88% | 0.97% | 6.38% | 2.36% |
| Fc1cccc(COc2ccc(Nc3ncnc4sc(-c5cccs5)cc34)cc2Cl)c1 | 2.88% | 1.85% | 1.29% | 1.21% | 1.03% | 2.2% | 0.81% | -0.26% | 2.5% | 1.44% |
| Cc1cccc(-c2n[nH]cc2-c2ccc3ncccc3n2)n1 | -0.2% | -0.22% | 0.79% | 0.22% | -0.92% | 1.27% | 2.32% | -0.15% | 3.31% | 2.76% |
| CCCN1CCC(Oc2cc(Nc3nc(Nc4cccc(F)c4C(N)=O)c4cc[nH]c4n3)c(OC)cc2Cl)CC1 | 5.14% | -1.93% | 3.41% | -1.48% | 5.25% | 2.84% | 3.46% | 0.33% | 33.7% | 0.38% |
| COC(=O)Nc1nc2cc(Oc3ccc(NC(=O)Nc4cccc(C(=O)O)c4)cc3)ccc2[nH]1 | 3.47% | 0.82% | 1.02% | 1.95% | 3.8% | -2.97% | 1.48% | 1.17% | 9.64% | -1.89% |
| CCN1CCC(CC(=O)Nc2n[nH]c3nc(-c4cccs4)c(Br)cc23)CC1 | 0.88% | -0.35% | -1.99% | -0.62% | 0.26% | -1.07% | -3.55% | -2.72% | -0.41% | -2.72% |
| CCn1c(-c2nonc2N)nc2cncc(C(=O)N3CCNCC3)c21 | 4.86% | 3.21% | 4.35% | 3.96% | 4.33% | 7.08% | 5.49% | -1.93% | 12.5% | 5.21% |
| Cc1cc(O)cc(C)c1/C=C/c1cncc(-c2nn[nH]n2)c1 | 3.5% | 3.7% | 3.06% | 3.61% | 8.05% | 5.73% | 45.3% | -2.89% | 11.1% | -1.67% |
| CCn1c(-c2nonc2N)nc2cncc(C(=O)N3CC[C@H](N)C3)c21 | 2.78% | 4.37% | 3.61% | 2.56% | 3.15% | 3.09% | 2.08% | -0.69% | 2.6% | 3.07% |
| CCn1c(-c2nonc2N)nc2c(C#CC(C)(C)O)nc(CN3CCCC3)cc21 | -1.66% | -0.98% | -0.47% | -1.68% | -2.34% | 1.55% | 2.08% | 3.47% | 5.1% | 0.54% |
| Cn1cc(C=C2C(=O)Nc3cccnc32)c2ccccc21 | 66% | 25.3% | 75.5% | 20.5% | 71.6% | 2.53% | 6.47% | -0.05% | 22.8% | 5.95% |
| Cc1ccc(NC(=O)c2ccnc(N3CCCC3)c2)cc1-c1ccc(C(=O)NCC2CC2)cc1 | 2.28% | 3.47% | 1.15% | 3.16% | 3.39% | -1.04% | 0.09% | -3.05% | 16.9% | 0.15% |
| COc1ccc(COc2ccc(Cc3cnc(N)nc3N)cc2OC)cc1 | 50% | 25.7% | 75.4% | – | – | 4.15% | 4.97% | 3.75% | 3.14% | 4.1% |
| CCn1c(-c2nonc2N)nc2c(C#CC(C)(C)O)nc(OC[C@@H](N)c3ccccc3)cc21 | 1.12% | -1.96% | 0.07% | -1.23% | 3.35% | 6.5% | 5.38% | 2.72% | 1.66% | 1.81% |
| CS(=O)(=O)CCNCc1ccc(-c2ccc3ncnc(Nc4ccc(OCc5cccc(F)c5)c(C(F)(F)F)c4)c3c2)o1 | -0.52% | 2.14% | 2.72% | 2.59% | 3.16% | 3.11% | 3.02% | -4.14% | 7.39% | 4.12% |
